Laboratory results published in PubChem BioAssay (Tox21).
Unmarked numbers belong to inactive results. Results filed as inconclusive are left out. Where a call stands in place of a potency, no number is given. Activity calls are given as the source filed them. Calls follow the shape of the dose curve; as a rule, active = well fitted curve in the direction sought with a large enough effect in the repeat runs; inconclusive = weak or mixed curves; inactive = no such curve, though single readings can be large; an effect the other way counts as inactive or inconclusive.

Experiments:
[1] = A CellTox Green Cytotoxicity Assay to monitor cytotoxicity in HEK293 cells - 40 hour (AID 1224871); also: nearly all actives have a fitted effect of over 45% in size; also: potency is read from the fitted curve at half-maximal effect
Procedure, shortened: (§1)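 Cells (HEK293, 600/well) and dye reagent are dispensed together. After 5 h at 37 C, 23 nL compound is pinned in. Plates stay at 37 C for 40 h with fluorescence read at 0h, 8h, 16h, 24h, 32h and 40h.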

[2] = qHTS RealTime-Glo MT Cell Viability Assay in HEK293 cells - 16 hour (AID 1224872); also: nearly all actives have a fitted effect of over 50% in size; also: potency is read from the fitted curve at half-maximal effect
Procedure, shortened: (§2)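 Viability tracked continuously by luminescence as live cells reduce a prosubstrate for NanoLuc; HEK293 cells preincubated 5 h, compound-treated at 37 C, and read at 0, 8, 16, 24, 32 and 40 h.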

[3] = qHTS RealTime-Glo MT Cell Viability Assay in HepG2 cells - 8 hour (AID 1224873); also: nearly all actives have a fitted effect of over 55% in size; also: potency is read from the fitted curve at half-maximal effect
Procedure, shortened: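 Real-time viability: cells seeded at 600 per well together with NanoLuc and cell-permeant prosubstrate, compounds added after 5 h incubation. Luminescence tracked at 0, 8, 16, 24, 32 and 40 h of exposure.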

[4] = qHTS RealTime-Glo MT Cell Viability Assay in HEK293 cells - 40 hour (AID 1224874); details: RealTime-Glo luminescence; max response: hits give low values; also: nearly all actives have a fitted effect of over 50% in size; also: potency is read from the fitted curve at half-maximal effect
Procedure, shortened: (§3)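 Real-time viability in HEK293: signal arises when living cells convert a prosubstrate for NanoLuc in the medium, so luminescence tracks viable cell number. Compound (23 nL, DMSO) added 5 h post-seeding; kinetic reads at 0–40 h, 37 C.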

[5] = A CellTox Green Cytotoxicity Assay to monitor cytotoxicity in HEK293 cells - 24 hour (AID 1224875); also: series mostly up to about 77 µM; nearly all actives have a fitted effect of over 45% in size
Procedure, shortened: as §1

[6] = A CellTox Green Cytotoxicity Assay to monitor cytotoxicity in HepG2 cells - 16 hour (AID 1224876); also: nearly all actives have a fitted effect of over 45% in size; also: potency is read from the fitted curve at half-maximal effect
Procedure, shortened: (§4)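 Cells and non-lytic dye reagent are dispensed together (600 HepG2 cells/well) and incubated 5 h before DMSO compound transfer. Kinetic fluorescence is then recorded in the same wells during 40 h at 37 C.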

[7] = qHTS RealTime-Glo MT Cell Viability Assay in HepG2 cells - 32 hour (AID 1224877); also: nearly all actives have a fitted effect of over 55% in size; also: potency is read from the fitted curve at half-maximal effect
Procedure, shortened: (§5)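 Viability was tracked continuously by NanoLuc luminescence from prosubstrate reduced by living HepG2 cells, at successive time points over 40 h of compound exposure. Cells with reagent were preincubated 5 h at 37 °C before compound addition.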

[8] = A CellTox Green Cytotoxicity Assay to monitor cytotoxicity in HepG2 cells - 24 hour (AID 1224878); also: nearly all actives have a fitted effect of over 45% in size; also: potency is read from the fitted curve at half-maximal effect
Procedure, shortened: as §4

[9] = qHTS RealTime-Glo MT Cell Viability Assay in HEK293 cells - 0 hour (AID 1224880); also: nearly all actives have a fitted effect of over 45% in size; also: potency is read from the fitted curve at half-maximal effect
Procedure, shortened: as §3

[10] = A CellTox Green Cytotoxicity Assay to monitor cytotoxicity in HEK293 cells - 32 hour (AID 1224881); also: nearly all actives have a fitted effect of over 40% in size
Procedure, shortened: as §1

[11] = A CellTox Green Cytotoxicity Assay to monitor cytotoxicity in HepG2 cells - 32 hour (AID 1224883); also: nearly all actives have a fitted effect of over 50% in size; also: potency is read from the fitted curve at half-maximal effect
Procedure, shortened: as §4

[12] = A CellTox Green Cytotoxicity Assay to monitor cytotoxicity in HEK293 cells - 8 hour (AID 1224884); also: nearly all actives have a fitted effect of over 35% in size
Procedure, shortened: as §1

[13] = qHTS RealTime-Glo MT Cell Viability Assay in HepG2 cells - 16 hour (AID 1224885); also: nearly all actives have a fitted effect of over 50% in size
Procedure, shortened: as §5

[14] = qHTS RealTime-Glo MT Cell Viability Assay in HEK293 cells - 24 hour (AID 1224886); also: nearly all actives have a fitted effect of over 50% in size; also: potency is read from the fitted curve at half-maximal effect
Procedure, shortened: as §2

[15] = A CellTox Green Cytotoxicity Assay to monitor cytotoxicity in HEK293 cells - 16 hour (AID 1224888); also: nearly all actives have a fitted effect of over 35% in size
Procedure, shortened: as §1

[16] = A CellTox Green Cytotoxicity Assay to monitor cytotoxicity in HepG2 cells - 40 hour (AID 1224879); also: nearly all actives have a fitted effect of over 40% in size; also: potency is read from the fitted curve at half-maximal effect
Procedure, shortened: as §4

[17] = A CellTox Green Cytotoxicity Assay to monitor cytotoxicity in HepG2 cells - 0 hour (AID 1224882); also: nearly all actives have a fitted effect of over 35% in size
Procedure, shortened: as §4

[18] = qHTS RealTime-Glo MT Cell Viability Assay in HEK293 cells - 8 hour (AID 1224887); also: nearly all actives have a fitted effect of over 50% in size; also: potency is read from the fitted curve at half-maximal effect
Procedure, shortened: as §3

[19] = qHTS RealTime-Glo MT Cell Viability Assay in HepG2 cells - 0 hour (AID 1224889); also: nearly all actives have a fitted effect of over 50% in size; also: potency is read from the fitted curve at half-maximal effect
Procedure, shortened: as §5

| Structure (SMILES) | Potency [1] | Potency [2] | Potency [3] | max response [4] [%] | Potency [5] | Potency [6] | Potency [7] | Potency [8] | Potency [9] | Potency [10] | Potency [11] | Potency [12] | Potency [13] | Potency [14] | Potency [15] | Potency [4] | Potency [16] | Potency [17] | Potency [18] | Potency [19] |
| --- | --- | --- | --- | --- | --- | --- | --- | --- | --- | --- | --- | --- | --- | --- | --- | --- | --- | --- | --- | --- |
| Cc1cc(C(=C2C=CC(=Nc3ccc(S(=O)(=O)O)cc3S(=O)(=O)O)C=C2)c2ccc(Nc3ccc(S(=O)(=O)O)cc3)cc2)ccc1N | inactive | inactive | inactive | -3.61 | inactive | inactive | inactive | inactive | inactive | inactive | inactive | inactive | inactive | inactive | inactive |  |  |  |  |  |
| O=C(CCCN1CCN(c2ccc(F)cc2)CC1)NC1c2ccccc2CSc2ccccc21 (stereo not given) | inactive | 19 µM (active) |  |  | inactive |  | 23.9 µM (active) | 23.9 µM (active) | inactive | inactive | 23.9 µM (active) | inactive |  | 16.9 µM (active) | inactive | 16.9 µM (active) | 23.9 µM (active) | inactive | 19 µM (active) | inactive |
| CCc1cccc(N(C)C(N)=Nc2cccc3ccccc23)c1 | inactive | inactive | inactive |  | inactive | inactive | inactive |  | inactive | inactive |  | inactive | inactive | inactive | inactive |  |  |  |  |  |
| Cc1c(C(=O)NN2CCCCC2)nn(-c2ccc(Cl)cc2Cl)c1-c1ccc(Cl)cc1 | inactive |  | inactive |  | inactive | inactive | inactive | inactive | inactive | inactive | inactive | inactive | inactive |  | inactive |  | inactive | inactive |  | inactive |
| O=C1OCCN1/N=C/c1ccc([N+](=O)[O-])o1 | inactive | inactive |  | 2.01 | inactive | inactive | inactive | inactive | inactive | inactive | inactive | inactive | inactive | inactive | inactive |  | inactive | inactive | inactive | inactive |
| CC[C@@H]([C@H](C)O)n1ncn(-c2ccc(N3CCN(c4ccc(OC[C@@H]5CO[C@@](Cn6cncn6)(c6ccc(F)cc6F)C5)cc4)CC3)cc2)c1=O | inactive | 5.35 µM (active) |  |  | inactive | inactive |  | inactive | inactive | inactive | inactive | inactive |  | 2.68 µM (active) | inactive | 5.35 µM (active) | inactive |  | 6.01 µM (active) | inactive |
| CNCCCC1c2ccccc2C=Cc2ccccc21 |  | inactive | inactive |  |  | 23.9 µM (active) | 23.9 µM (active) | 23.9 µM (active) |  |  | 23.9 µM (active) | inactive |  |  | inactive | 23.9 µM (active) | 23.9 µM (active) | inactive | inactive |  |
| COc1cc2c(N3CCN(C(=O)Nc4ccc(OC(C)C)cc4)CC3)ncnc2cc1OCCCN1CCCCC1 |  |  | inactive |  | inactive | inactive | inactive |  | inactive | inactive | 26.8 µM (active) | inactive | inactive |  | inactive | 9.52 µM (active) | 26.8 µM (active) |  |  | inactive |
| Oc1cc(O)c(Cl)cc1Cl | inactive | inactive | inactive | 17.2 | inactive | inactive | inactive | inactive | inactive | inactive | inactive | inactive | inactive | inactive | inactive |  | inactive |  |  | inactive |
| O=C(O)c1snc(Cl)c1Cl | inactive | inactive | inactive | 13.2 | inactive |  | inactive | inactive | inactive | inactive | inactive | inactive | inactive | inactive | inactive |  | inactive | inactive | inactive |  |
| CC1(C)O[C@@H]2C[C@H]3[C@@H]4CCC5=CC(=O)C=C[C@]5(C)[C@H]4[C@@H](O)C[C@]3(C)[C@]2(C(=O)CO)O1 | inactive | inactive | inactive | -1.67 | inactive |  | inactive | inactive | inactive | inactive | inactive | inactive | inactive | inactive |  |  |  |  | inactive |  |
| Cc1cc(O)c2c(O)c3c(O)cccc3cc2c1 | inactive | inactive | inactive | -16.2 | inactive |  | inactive | inactive | inactive | inactive | inactive | inactive | inactive | inactive | inactive |  | inactive | inactive |  |  |
| CC(C)(O)c1ccccc1CC[C@@H](SCC1(CC(=O)O)CC1)c1cccc(/C=C/c2ccc3ccc(Cl)cc3n2)c1 | inactive | inactive | inactive | 0.38 | inactive |  | inactive | inactive | inactive | inactive | inactive | inactive | inactive | inactive | inactive |  |  | inactive | inactive | inactive |
| O=C(CCCN1CCC(O)(c2ccc(Br)cc2)CC1)c1ccc(F)cc1 | inactive | 9.52 µM (active) | inactive |  | inactive |  |  | 23.9 µM (active) | inactive | inactive | 26.8 µM (active) |  | inactive | 10.7 µM (active) | inactive | 10.7 µM (active) |  |  | 8.49 µM (active) | inactive |
| CC1(C)C2=CCCC(C)(C)[C@]23CC[C@H]1C3 | 38.9 µM (active) | inactive | inactive | -11.7 | inactive |  | inactive |  | 24.5 µM (active) |  |  | inactive | inactive | inactive | inactive |  |  |  | inactive | 34.7 µM (active) |
| CCOC(=O)C(C)Oc1ccc(Oc2nc3ccc(Cl)cc3o2)cc1 (stereo not given) | inactive | 21.9 µM (active) | 15.5 µM (active) |  | inactive |  |  | inactive | inactive | inactive | inactive | inactive |  | 24.5 µM (active) |  |  |  | inactive | 21.9 µM (active) | inactive |
| CN1CCN(CCCN2c3ccccc3Sc3ccc(S(=O)(=O)N(C)C)cc32)CC1 |  |  | inactive |  |  | 23.9 µM (active) |  | 26.8 µM (active) |  |  | 26.8 µM (active) |  |  |  | inactive |  | 26.8 µM (active) | inactive |  |  |
| CC1(C)C(=O)N(Br)C(=O)N1Cl | inactive | inactive | inactive | 8.13 | inactive | inactive | inactive | inactive | inactive | inactive | inactive | inactive | inactive | inactive | inactive |  |  | inactive | inactive | inactive |
| CC1=C(C=O)C(C)(C)CCC1 |  |  | inactive |  |  |  | inactive | inactive |  |  | inactive |  | inactive |  |  |  | inactive |  |  |  |
| COCC(O)CO (stereo not given) | inactive | inactive | inactive | -5.25 | inactive | inactive | inactive | inactive | inactive | inactive | inactive | inactive | inactive | inactive | inactive |  | inactive |  |  | inactive |
